Measurements: the supplement of paper PMC11732987, “Enantioselective OTUD7B fragment discovery through chemoproteomics screening and high-throughput optimisation” (Communications Chemistry, 2025)

Tests used:
Experiment in all cases: log2 ratio of Biotin-Ahx-Ub-VS probe labelling (compound/DMSO); higher = less target engagement, active = hit call of the paper (q ≤ 0.05, log2 ratio ≤ -1)
Details in all cases: treatment time: 3 h
[1] = compound: CCC1N(CCc2sccc12)C(=O)CCl
In short: (§1)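 Compound at 50 or 200 µM, or DMSO, was applied for 3 h in triplicate to HEK293T lysate (495 µg per sample, Tris/CHAPS/IGEPAL buffer with protease inhibitors), after which Biotin-Ahx-Ub-VS was added at 0.5 µM final for 1 h. The labelled DUBs were pulled down with NeutrAvidin, digested with LysC and trypsin, and run by diaPASEF LC-MS/MS. Ratios are averaged base-two logs of compound over DMSO from median-normalised label-free quantities by unpaired t-test, counting only proteins with at least 2 unique peptides.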

[2] = compound: CN1c2ccccc2C(CS1(=O)=O)NC(=O)CCl
In short: as §1

[3] = compound: Cl.ClCC(=O)N1CCc2ncncc2C1
In short: as §1

[4] = compound: Cl.Cn1ncc2C(CCCc12)NC(=O)CCl
In short: as §1

[5] = compound: ClCC(=O)NC1CCOc2ccccc12
In short: as §1

[6] = compound: ClCC(=O)NC1CCCc2ccccc12
In short: (§2)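 Spectronaut label-free, global-median-normalised protein quantities underlie these values, which are average ratios of compound to vehicle from an unpaired t-test. They are reported as log2 and include only proteins identified by two or more unique peptides. Samples of HEK293T lysate (495 µg) were treated in triplicate with a compound concentration series or vehicle for 3 h, then labelled with Biotin-Ahx-Ub-VS at 0.5 µM final for 1 h before NeutrAvidin enrichment, LysC and trypsin digestion, and diaPASEF LC-MS/MS.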

[7] = compound: ClCC(=O)N[C@@H]1CCCc2ccccc12
In short: as §2

[8] = compound: ClCC(=O)N[C@H]1CCCc2ccccc12
In short: as §2

[9] = compound: CCC1N(CCc2cc(OC)c(Cl)cc12)C(=O)CCl
In short: as §1

[10] = compound: CCCC1N(CCc2cc(OC)c(OC)cc12)C(=O)CCl
In short: as §1

[11] = compound: CN(Cc1cccc(Br)c1)C(=O)CCl
In short: as §1

[12] = compound: CN(Cc1cccc(OCc2ccccc2C)c1)C(=O)CCl
In short: as §1

[13] = compound: CN(Cc1ccccc1)C(=O)CCl
In short: as §1

[14] = compound: COc1ccc(CN(C)C(=O)CCl)cc1
In short: as §1

[15] = compound: COc1cccc(CN(CCCc2ccccc2)C(=O)CCl)c1
In short: as §1

[16] = compound: ClCC(=O)N1CCc2cc(Cl)c(Cl)cc2C1
In short: as §1

[17] = compound: ClCC(=O)N1CCc2nc(ncc2C1)-c1ccccc1
In short: as §1

[18] = compound: ClCC(=O)N1CCc2nocc2C1
In short: as §1

[19] = compound: ClCC(=O)N1CCc2scc(Br)c2C1
In short: as §1

[20] = compound: ClCC(=O)NC(C1CCCC1)c1cccs1
In short: as §1

Measured: log2 ratio of Biotin-Ahx-Ub-VS probe labelling

UniProt Q9UGI0
Sequence of UniProt Q9UGI0 (Q9UGI0 whole entry): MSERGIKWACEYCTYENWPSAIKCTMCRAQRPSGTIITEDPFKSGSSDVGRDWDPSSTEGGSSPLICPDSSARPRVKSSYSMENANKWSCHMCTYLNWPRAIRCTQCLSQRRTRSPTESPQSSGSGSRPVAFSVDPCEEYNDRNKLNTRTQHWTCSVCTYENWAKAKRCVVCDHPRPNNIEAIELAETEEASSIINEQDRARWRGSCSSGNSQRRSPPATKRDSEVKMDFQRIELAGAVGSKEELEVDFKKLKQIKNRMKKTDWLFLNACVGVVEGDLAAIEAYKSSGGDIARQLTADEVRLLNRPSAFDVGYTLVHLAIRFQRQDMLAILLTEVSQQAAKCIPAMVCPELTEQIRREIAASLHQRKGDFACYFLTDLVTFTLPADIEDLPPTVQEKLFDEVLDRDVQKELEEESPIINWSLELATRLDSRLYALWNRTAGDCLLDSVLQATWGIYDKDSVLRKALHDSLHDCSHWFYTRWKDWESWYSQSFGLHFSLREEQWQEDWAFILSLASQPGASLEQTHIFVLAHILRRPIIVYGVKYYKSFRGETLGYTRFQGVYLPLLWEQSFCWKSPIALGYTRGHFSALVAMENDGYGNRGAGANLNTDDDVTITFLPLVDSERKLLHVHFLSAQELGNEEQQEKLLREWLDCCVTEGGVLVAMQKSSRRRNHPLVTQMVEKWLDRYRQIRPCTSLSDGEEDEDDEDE
active: [18]; compound concentration: 200uM -1.16 | [19]; compound concentration: 200uM -1.14
inactive: [1]; compound concentration: 50uM -0.292 | [1]; compound concentration: 200uM -0.203 | [2]; compound concentration: 50uM -0.406 | [2]; compound concentration: 200uM 0.104 | [3]; compound concentration: 50uM -0.538 | [3]; compound concentration: 200uM -0.31 | [4]; compound concentration: 50uM -0.202 | [4]; compound concentration: 200uM 0.279 | [5]; compound concentration: 50uM 0.0945 | [5]; compound concentration: 200uM -0.4 | [6]; compound concentration: 0.78uM -0.0262 | [6]; compound concentration: 1.56uM 0.0502 | [6]; compound concentration: 3.13uM -0.0706 | [6]; compound concentration: 6.25uM 0.0502 | [6]; compound concentration: 12.5uM 0.00734 | [6]; compound concentration: 25uM -0.073 | [6]; compound concentration: 50uM -0.0421 | [6]; compound concentration: 100uM -0.161 | [6]; compound concentration: 200uM -0.304 | [7]; compound concentration: 0.78uM 0.0537 | [7]; compound concentration: 1.56uM -0.0707 | [7]; compound concentration: 3.13uM 0.111 | [7]; compound concentration: 6.25uM -0.134 | [7]; compound concentration: 12.5uM -0.0472 | [7]; compound concentration: 25uM -0.0247 | [7]; compound concentration: 50uM -0.136 | [7]; compound concentration: 100uM -0.218 | [7]; compound concentration: 200uM -0.262 | [8]; compound concentration: 0.78uM -0.114 | [8]; compound concentration: 1.56uM 0.117 | [8]; compound concentration: 3.13uM -0.00437 | [8]; compound concentration: 6.25uM -0.00155 | [8]; compound concentration: 12.5uM -0.143 | [8]; compound concentration: 25uM -0.115 | [8]; compound concentration: 50uM 0.0192 | [8]; compound concentration: 100uM -0.022 | [8]; compound concentration: 200uM -0.133 | [9]; compound concentration: 50uM -0.0637 | [9]; compound concentration: 200uM -0.0883 | [10]; compound concentration: 50uM -0.0341 | [10]; compound concentration: 200uM -0.418 | [11]; compound concentration: 50uM -0.13 | [11]; compound concentration: 200uM -0.336 | [12]; compound concentration: 50uM -0.392 | [12]; compound concentration: 200uM -0.664 | [13]; compound concentration: 50uM -0.482 | [13]; compound concentration: 200uM -0.697 | [14]; compound concentration: 50uM -0.127 | [14]; compound concentration: 200uM -0.258 | [15]; compound concentration: 50uM -0.157 | [15]; compound concentration: 200uM -0.231 | [16]; compound concentration: 50uM 0.132 | [16]; compound concentration: 200uM -0.542 | [17]; compound concentration: 50uM 0.0381 | [17]; compound concentration: 200uM -0.223 | [18]; compound concentration: 50uM -0.539 | [19]; compound concentration: 50uM -0.277 | [20]; compound concentration: 50uM -0.0906 | [20]; compound concentration: 200uM 0.116
